The source made the active and inactive calls.

Results on five compounds are retold here after PubChem BioAssay.

A short description of assay [1]: small molecules captured by biotinylated probe aFSTL3 – biochemical, small-molecule microarray, fluorescence 635/667, stem cell growth factor project, primary screen (AID 1064).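 Also: measures binding of the biotinylated anti-FSTL3 antibody to printed compounds.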 Conditions: higher = more signal.
A short description of assay [2]: binders from COS7 lysate, DM2A8 probe, primary screen, torsin A project, cell lysate, small-molecule microarray, fluorescence 635/667 (AID 1065). Conditions: higher = more signal, COS7 lysate expressing mutant human TOR1A.
Assay [3] is described as follows: small molecules captured by biotinylated probe aFGF2 – biochemical, small-molecule microarray, fluorescence 635/667, stem cell growth factor project, primary screen (AID 1067).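 Also: measures binding of biotinylated aFGF2 protein to printed compounds on slides; z-score merges feature fluorescence and signal-to-noise across triplicate slides.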 Conditions: higher = more signal.
A short description of assay [4]: small molecules captured by biotinylated probe aFGF10 – biochemical, small-molecule microarray, fluorescence 635/667, stem cell growth factor project, primary screen (AID 1071).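 Also: score merges 667 nm spot intensity and signal to noise from triplicate slides.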 Conditions: higher = more signal.
The target of assay [5] is Neurogenic locus notch homolog protein 2 (Homo sapiens) (UniProt Q04721). Briefly: small molecules binding Notch2 protein – biochemical, small-molecule microarray, 635 nm fluorescence, stem cell growth factors, primary screen (AID 1073). Conditions: higher = more signal.
The target of assay [6] is Pro-neuregulin-1, membrane-bound isoform (Homo sapiens) (UniProt Q02297). Briefly: small molecules binding neuregulin-1 protein – biochemical, small-molecule microarray, fluorescence 635/667, psychiatric disease protein project, primary screen (AID 1075).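 Also: score combines 667 nm spot fluorescence with signal to noise.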 Conditions: NRG1 binding, 635 nm fluorescence, higher = more signal.
Assay [7] relates to Neuregulin-1 EGF-like domain. Nature of the assay: small molecules binding NRG1 EGF domain – biochemical, small-molecule microarray, 635 nm fluorescence, primary screen (AID 1081).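 Also: binding of the protein to compounds printed on small-molecule microarray slides.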 Conditions: higher = more signal.
Assay [8] can be described thus: FRG1 expression reporter modulators in myotubes – cell-based, C2C12 myotubes, firefly/Renilla luciferase, luminescence, FRG1 inhibition for FSHD, primary screen (AID 1084). Conditions: FRG1 promoter luciferase, higher = more signal, called active from +8 up or from −8 down.
Assay [9] in a line: small molecules captured by biotinylated probe aFST – biochemical, small-molecule microarray, fluorescence 635/667, stem cell growth factor project, primary screen (AID 1086).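 Also: score merges 667 nm fluorescence with signal-to-noise of each printed compound spot.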 Conditions: higher = more signal.
Assay [10] can be described thus: binders of probe aHhip on microarray, primary screen, stem cell growth factor project, biochemical, small-molecule microarray, fluorescence 635/667 (AID 1087).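 Also: score merges spot fluorescence at 667nm with spot signal to noise ratio.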 Conditions: higher = more signal.
The subject of assay [11] is PRMT1 (protein arginine N-methyltransferase 1). Nature of the assay: small molecules binding arginine methyltransferase PRMT1 – biochemical, small-molecule microarray, 635 nm fluorescence, primary screen (AID 1088).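 Also: binding of Prmt1 protein to compounds spotted on small-molecule microarray slides.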 Conditions: higher = more signal.
Assay [12] in a line: growth effects on S. cerevisiae YJM789 – YJM789 clinical isolate, OD600, 24 h, basal, primary screen (AID 1089).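 Also: growth of clinical yeast isolate S. cerevisiae YJM 789 seeded 1000 cells per well; test concentration not given here.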 Conditions: higher = more signal, called active from +8 up or from −8 down.
Assay [13] can be described thus: S. pombe growth modifiers, basal conditions – strain 972, OD600, 24 h, no modulator, primary screen (AID 1090).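 Also: basal condition with compound alone and no growth modifier present; test concentration not given here.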 Conditions: S. pombe 972 growth, higher = more signal, called active from +8 up or from −8 down.
Assay [14] can be described thus: budding yeast growth modifiers under rapamycin – strain BY4716, OD600, 96 h, primary screen (AID 1091). Also: test concentration not given here. Conditions: S. cerevisiae BY4716 + rapamycin, higher = more signal, called active from +8 up or from −8 down.
Assay [15] addresses Torsin-1A-interacting protein 2 (Homo sapiens) (UniProt Q8NFQ8). Nature of the assay: small molecules binding lysate-expressed LULL1 – cell lysate, human LULL1 lysate, 635/667 nm fluorescence, primary screen (AID 1092).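 Also: probe is lysate of COS7 cells overexpressing human LULL1; score merges per-feature 667 nm fluorescence with signal-to-noise.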 Conditions: small-molecule microarray, hLULL1 lysate binding, 635 nm fluorescence; higher = more signal.
Assay [16] is described as follows: optical density change of DRC41 E. coli – strain DRC41, OD650, 24 h, E. coli filamentation project, primary screen (AID 1093).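 Also: MC1000 strain lacking acrAB efflux and sulA so SOS filamentation is blocked; test concentration not given here.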 Conditions: E. coli DRC41 growth, higher = more signal, called active from +8 up or from −8 down.
Assay [17] can be described thus: probe aLefty2 binding to arrayed compounds – biochemical, biotinylated probe, 635/667 nm fluorescence, primary screen (AID 1094).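 Also: score merges spot fluorescence near 667 nm with spot signal-to-noise ratio.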 Conditions: small-molecule microarray, higher = more signal.
For assay [18], the system named is Noggin (protein binding on small-molecule microarray). Nature of the assay: small molecules binding Noggin protein – biochemical, 635/667 nm fluorescence, primary screen (AID 1095).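 Also: score merges 667 nm feature fluorescence with signal to noise over triplicate slides.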 Conditions: 635 nm fluorescence, higher = more signal.
Assay [19] deals with Neurogenic locus notch homolog protein 3 (Homo sapiens) (UniProt Q9UM47). Briefly: small molecules binding NOTCH3 protein – biochemical, 635/667 nm fluorescence, primary screen (AID 1096). Conditions: small-molecule microarray, 635 nm fluorescence, higher = more signal.
The nature of assay [20]: probe aEGFR binding to arrayed compounds – biochemical, biotinylated probe, 635/667 nm fluorescence, primary screen (AID 1097).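 Also: probe is a biotinylated anti-EGFR antibody binding compounds printed on slides; score combines fluorescence near 667 nm and signal to noise of each spot.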 Conditions: small-molecule microarray, higher = more signal.

Neurogenic locus notch homolog protein 3 (Homo sapiens), sequence (Q9UM47 whole entry, looked up): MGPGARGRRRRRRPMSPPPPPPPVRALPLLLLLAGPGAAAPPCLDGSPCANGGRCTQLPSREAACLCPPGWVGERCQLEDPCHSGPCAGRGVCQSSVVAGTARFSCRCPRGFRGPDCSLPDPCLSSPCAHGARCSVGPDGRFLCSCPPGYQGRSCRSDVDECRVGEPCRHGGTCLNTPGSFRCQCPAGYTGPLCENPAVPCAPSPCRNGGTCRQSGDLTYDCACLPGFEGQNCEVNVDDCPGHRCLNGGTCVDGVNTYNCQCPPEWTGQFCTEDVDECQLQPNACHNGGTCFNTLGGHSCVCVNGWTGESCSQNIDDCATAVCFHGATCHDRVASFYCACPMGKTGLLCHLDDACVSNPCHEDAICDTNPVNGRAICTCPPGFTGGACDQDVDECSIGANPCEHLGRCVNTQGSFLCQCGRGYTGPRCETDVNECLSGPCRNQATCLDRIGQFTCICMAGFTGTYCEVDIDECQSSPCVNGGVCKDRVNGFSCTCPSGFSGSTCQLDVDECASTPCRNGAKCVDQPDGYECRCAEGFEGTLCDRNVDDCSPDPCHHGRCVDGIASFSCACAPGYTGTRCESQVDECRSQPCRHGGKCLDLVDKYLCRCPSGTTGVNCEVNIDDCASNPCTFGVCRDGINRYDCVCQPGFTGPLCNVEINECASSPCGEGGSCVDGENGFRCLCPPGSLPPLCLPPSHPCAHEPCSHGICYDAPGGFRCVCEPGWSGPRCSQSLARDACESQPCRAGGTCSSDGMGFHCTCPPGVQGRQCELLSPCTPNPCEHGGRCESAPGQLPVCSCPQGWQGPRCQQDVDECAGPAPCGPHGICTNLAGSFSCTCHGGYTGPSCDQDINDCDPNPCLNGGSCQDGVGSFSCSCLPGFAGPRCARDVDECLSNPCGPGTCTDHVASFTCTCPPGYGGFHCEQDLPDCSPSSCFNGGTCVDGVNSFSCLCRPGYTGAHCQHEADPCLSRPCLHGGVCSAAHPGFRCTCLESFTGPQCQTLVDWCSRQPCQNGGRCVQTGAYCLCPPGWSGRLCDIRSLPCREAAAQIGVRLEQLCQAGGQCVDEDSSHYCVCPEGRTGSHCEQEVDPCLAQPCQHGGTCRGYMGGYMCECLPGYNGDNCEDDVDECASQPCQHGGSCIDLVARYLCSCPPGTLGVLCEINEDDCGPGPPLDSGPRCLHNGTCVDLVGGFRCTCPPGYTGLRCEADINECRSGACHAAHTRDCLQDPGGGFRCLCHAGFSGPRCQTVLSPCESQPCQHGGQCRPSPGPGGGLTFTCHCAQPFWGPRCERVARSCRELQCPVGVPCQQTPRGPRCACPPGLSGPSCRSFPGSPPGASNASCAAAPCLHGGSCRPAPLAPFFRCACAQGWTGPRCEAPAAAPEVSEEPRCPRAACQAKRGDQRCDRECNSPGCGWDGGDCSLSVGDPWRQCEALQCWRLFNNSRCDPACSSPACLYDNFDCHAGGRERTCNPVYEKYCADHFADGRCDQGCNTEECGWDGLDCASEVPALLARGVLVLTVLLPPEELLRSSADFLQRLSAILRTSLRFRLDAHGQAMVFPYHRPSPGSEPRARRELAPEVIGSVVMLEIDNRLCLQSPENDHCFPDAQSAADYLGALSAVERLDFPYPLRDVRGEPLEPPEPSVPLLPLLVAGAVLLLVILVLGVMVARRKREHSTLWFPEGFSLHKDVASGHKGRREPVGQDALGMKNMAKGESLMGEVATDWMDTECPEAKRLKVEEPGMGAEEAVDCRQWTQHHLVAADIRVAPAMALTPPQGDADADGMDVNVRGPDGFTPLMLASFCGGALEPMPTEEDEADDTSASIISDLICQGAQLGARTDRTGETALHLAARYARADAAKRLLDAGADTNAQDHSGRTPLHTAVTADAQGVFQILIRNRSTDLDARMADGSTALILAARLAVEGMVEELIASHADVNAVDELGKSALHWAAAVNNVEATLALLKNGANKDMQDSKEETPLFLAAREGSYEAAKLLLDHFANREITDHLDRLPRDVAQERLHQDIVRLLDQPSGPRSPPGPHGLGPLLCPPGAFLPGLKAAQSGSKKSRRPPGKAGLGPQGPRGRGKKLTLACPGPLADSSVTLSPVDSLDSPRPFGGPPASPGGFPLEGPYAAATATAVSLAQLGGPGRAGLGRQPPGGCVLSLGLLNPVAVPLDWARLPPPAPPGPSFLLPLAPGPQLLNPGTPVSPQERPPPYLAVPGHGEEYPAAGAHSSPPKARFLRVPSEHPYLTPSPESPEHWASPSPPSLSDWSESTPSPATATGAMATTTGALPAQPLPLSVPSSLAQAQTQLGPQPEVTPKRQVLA
Neurogenic locus notch homolog protein 2 (Homo sapiens), sequence (Q04721 whole entry, looked up, canonical isoform): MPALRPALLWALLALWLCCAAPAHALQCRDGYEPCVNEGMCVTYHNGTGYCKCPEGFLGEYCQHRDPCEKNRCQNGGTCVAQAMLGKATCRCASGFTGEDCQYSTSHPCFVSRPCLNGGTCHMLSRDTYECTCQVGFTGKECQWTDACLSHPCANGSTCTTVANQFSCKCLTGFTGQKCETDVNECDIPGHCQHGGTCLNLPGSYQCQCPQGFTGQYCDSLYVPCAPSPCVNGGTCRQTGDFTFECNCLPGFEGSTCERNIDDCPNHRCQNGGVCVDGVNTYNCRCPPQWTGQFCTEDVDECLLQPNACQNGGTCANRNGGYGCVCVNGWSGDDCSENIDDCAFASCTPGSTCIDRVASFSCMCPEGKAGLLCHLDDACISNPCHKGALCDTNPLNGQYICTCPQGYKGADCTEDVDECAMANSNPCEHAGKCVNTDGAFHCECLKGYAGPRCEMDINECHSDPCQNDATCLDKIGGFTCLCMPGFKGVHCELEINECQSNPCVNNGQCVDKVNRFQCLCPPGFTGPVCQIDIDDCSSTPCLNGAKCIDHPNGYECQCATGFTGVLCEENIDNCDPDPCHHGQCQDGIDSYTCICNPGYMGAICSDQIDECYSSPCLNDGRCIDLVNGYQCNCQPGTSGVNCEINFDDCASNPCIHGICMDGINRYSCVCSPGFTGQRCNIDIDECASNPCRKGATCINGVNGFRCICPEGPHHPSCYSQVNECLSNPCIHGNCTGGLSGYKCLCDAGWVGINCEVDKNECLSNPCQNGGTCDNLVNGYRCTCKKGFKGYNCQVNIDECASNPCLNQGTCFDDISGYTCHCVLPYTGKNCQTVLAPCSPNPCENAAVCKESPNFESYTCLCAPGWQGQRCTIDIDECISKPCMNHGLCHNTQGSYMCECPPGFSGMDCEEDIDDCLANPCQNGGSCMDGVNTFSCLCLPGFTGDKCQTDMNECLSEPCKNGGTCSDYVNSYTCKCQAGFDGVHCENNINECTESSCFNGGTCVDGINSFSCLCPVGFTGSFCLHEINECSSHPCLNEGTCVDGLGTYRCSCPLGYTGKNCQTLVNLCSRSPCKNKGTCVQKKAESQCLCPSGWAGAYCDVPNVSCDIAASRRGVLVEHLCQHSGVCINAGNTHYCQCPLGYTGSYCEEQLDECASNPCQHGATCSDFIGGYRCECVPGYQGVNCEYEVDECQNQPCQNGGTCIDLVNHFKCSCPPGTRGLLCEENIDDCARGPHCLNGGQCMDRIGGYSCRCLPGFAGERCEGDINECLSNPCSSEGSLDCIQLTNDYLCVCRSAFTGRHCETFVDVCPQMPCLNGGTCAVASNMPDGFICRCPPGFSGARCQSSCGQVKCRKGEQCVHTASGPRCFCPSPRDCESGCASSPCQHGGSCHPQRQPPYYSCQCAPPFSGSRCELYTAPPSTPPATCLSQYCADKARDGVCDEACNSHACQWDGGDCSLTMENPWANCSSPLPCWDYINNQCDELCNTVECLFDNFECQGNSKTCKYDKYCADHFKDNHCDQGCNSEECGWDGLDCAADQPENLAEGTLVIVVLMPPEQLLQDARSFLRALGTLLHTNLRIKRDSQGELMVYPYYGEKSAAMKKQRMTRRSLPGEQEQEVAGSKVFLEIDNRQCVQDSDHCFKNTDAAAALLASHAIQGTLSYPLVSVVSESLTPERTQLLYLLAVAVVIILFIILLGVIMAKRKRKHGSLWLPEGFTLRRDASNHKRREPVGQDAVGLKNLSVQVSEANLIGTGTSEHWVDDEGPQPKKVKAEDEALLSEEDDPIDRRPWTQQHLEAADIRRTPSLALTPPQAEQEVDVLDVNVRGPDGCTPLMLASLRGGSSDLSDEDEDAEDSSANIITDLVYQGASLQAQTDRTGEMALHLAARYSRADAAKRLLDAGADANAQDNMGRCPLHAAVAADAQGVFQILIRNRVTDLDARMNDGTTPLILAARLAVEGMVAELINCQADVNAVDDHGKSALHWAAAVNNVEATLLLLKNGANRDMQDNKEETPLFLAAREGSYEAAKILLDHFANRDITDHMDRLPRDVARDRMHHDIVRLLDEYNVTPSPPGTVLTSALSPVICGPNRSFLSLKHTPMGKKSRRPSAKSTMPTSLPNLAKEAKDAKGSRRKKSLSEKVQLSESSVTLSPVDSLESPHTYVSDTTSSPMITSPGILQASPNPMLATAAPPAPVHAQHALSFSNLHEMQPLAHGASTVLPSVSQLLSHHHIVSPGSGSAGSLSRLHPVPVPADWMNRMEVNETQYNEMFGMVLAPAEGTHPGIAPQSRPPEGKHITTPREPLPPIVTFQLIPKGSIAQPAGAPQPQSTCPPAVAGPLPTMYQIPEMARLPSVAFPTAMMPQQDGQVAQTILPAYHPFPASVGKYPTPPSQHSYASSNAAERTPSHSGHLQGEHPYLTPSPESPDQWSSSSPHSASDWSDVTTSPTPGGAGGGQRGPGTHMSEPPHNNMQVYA

With `CC(C)CNC(=O)[C@@H]1c2ccccc2C(=O)N(C2Cc3ccccc3C2)[C@H]1c1ccc(CO)cc1`, the composite z-score in [1] is 0.192; in assay [2] it was -0.372; in assay [3] it was -0.0737; in [4], 0.261; in assay [5], -0.51; in assay [6], 1.29. The composite z-score is 1.39 in assay [7]; -0.316 in assay [9]; -0.166 in assay [10]; 0.962 in assay [11]; 2.59 in [15]; 0.159 in assay [17]. The composite z-score in assay [18] was -0.646; in assay [19], -0.145; in [20], -0.311. Moreover, the z-score in assay [8] is -1.56 (inactive); in [12], -0.226 (inactive); in [13], -0.59 (inactive); in [14] it was -0.434 (inactive); in assay [16], 2.01 (inactive).
As for `COc1ccc(CC[C@H](O)c2cccc(OCC(=O)OC(C)(C)C)c2)cc1`, the composite z-score in [1] was -0.386; in assay [2], 1.08; in assay [3], 0.106; in [4], 0.359; in assay [5] it was 0.966; in assay [6], 0.576. The composite z-score in [7] worked out at 0.977; in assay [9], 0.736; in [10], 0.136; in assay [11], 1.55; in assay [15], 2.12; in assay [17], 0.165. The composite z-score stood at 0.956 in assay [18], 1.09 in [19] and 0.0656 in assay [20]. Moreover, the z-score was -0.0488 (inactive) in assay [8]; -2.98 (inactive) in assay [12]; -3.06 (inactive) in [13]; 28.1 (active) in assay [14]; 0.362 (inactive) in assay [16].
In the case of `CCOC(=O)C1=CC[C@@H](c2ccccc2)N(S(=O)(=O)C[Si](C)(C)C)[C@H]1c1ccccc1`, the composite z-score in assay [1] is -0.267; in assay [2], 0.505; in [3] it was -0.0181; in [4] it was 0.389; in assay [5], 1.25; in assay [6], 0.652. Also, the composite z-score in assay [7] was 0.924; in assay [9], 1.25; in assay [10], -0.123; in [11], 1.08; in [15], 2.26; in [17] it was 0.138. In addition, the values for the composite z-score in assay [18], in assay [19] and in assay [20] were 0.291, 1.09 and 0.154, respectively. Moreover, the z-score in assay [8] was -2.47 (inactive); in [12], -0.514 (inactive); in [13], 0.984 (inactive); in assay [14] it was 0.416 (inactive); in assay [16] it was -0.453 (inactive).
For `COC(=O)[C@@H]1N=C(c2ccc(OCCCO)cc2)O[C@@H]1c1ccccc1CN=[N+]=[N-]`, the composite z-score is 0.879 in [1]; -0.744 in [2]; 0.0062 in assay [3]; -0.784 in assay [4]; -0.549 in assay [5]; 1.21 in assay [6]. Also, the composite z-score in assay [7] was 0.945; in [9] it was 0.646; in assay [10], 0.291; in [11] it was 1.01; in assay [15], 1.74; in [17], 0.109. Besides, the composite z-score in assay [18] is -0.0395; in assay [19], 0.327; in assay [20] it was -0.0802. Besides, the z-score in assay [8] is 1.81 (inactive); in [12], 0.23 (inactive); in assay [13], -0.956 (inactive); in assay [14], -1.14 (inactive); in [16], 1.05 (inactive).
For the compound `COCCOC(=O)N1C(=O)[C@@]2(c3cc(C#Cc4ccc(OC)cc4)ccc31)[C@H](C(=O)N1CCCCCCC1)[C@H]1C(=O)O[C@H](c3ccccc3)[C@H](c3ccccc3)N1[C@@H]2c1ccccc1OCCO`, the composite z-score in assay [1] is 3.15; in [2] it was 0.486; in [3] it was 0.685; in [4], 0.265; in assay [5], 1.13; in [6], 1.29. Also, the composite z-score is 1.12 in [7]; 3.04 in [9]; 2.21 in assay [10]; 1.44 in [11]; 3.66 in assay [15]; 1.63 in assay [17]. For the same compound, the composite z-score was 1.91 in assay [18], 1.12 in [19] and 1.02 in [20]. The z-score was -0.575 (inactive) in assay [8]; 1.83 (inactive) in [12]; 1.44 (inactive) in [13]; 3.98 (inactive) in [14]; -0.291 (inactive) in [16].
